{
  "source": "ChEMBL document CHEMBL1961873",
  "about": "“Compounds: GSK PKIS; Assays: Nanosyn kinase panel” (2012)",
  "note": "Values joined by “and” are separate entries in the source; they are usually repeats but may differ in a detail not shown here. Equal entries are not always repeated.",
  "data": [
    {"target": "Maternal embryonic leucine zipper kinase (Homo sapiens) (UniProt Q14680)", "sequence (Q14680 whole entry, looked up)": "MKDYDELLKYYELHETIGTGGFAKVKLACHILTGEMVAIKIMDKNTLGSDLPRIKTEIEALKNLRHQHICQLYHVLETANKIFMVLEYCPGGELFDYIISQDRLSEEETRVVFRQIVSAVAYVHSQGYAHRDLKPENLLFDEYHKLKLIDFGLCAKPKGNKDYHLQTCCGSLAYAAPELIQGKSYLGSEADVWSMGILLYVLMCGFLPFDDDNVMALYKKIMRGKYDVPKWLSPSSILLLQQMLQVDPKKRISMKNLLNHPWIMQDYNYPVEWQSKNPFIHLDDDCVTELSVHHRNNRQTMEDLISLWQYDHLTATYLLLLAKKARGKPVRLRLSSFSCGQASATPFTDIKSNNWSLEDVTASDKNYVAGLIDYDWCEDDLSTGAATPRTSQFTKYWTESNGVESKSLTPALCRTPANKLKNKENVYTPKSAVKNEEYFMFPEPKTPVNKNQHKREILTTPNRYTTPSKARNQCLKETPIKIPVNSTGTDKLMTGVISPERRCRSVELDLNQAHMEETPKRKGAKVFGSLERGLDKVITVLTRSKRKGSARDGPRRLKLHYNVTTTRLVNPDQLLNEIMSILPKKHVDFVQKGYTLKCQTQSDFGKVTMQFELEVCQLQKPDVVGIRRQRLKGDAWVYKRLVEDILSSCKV", "conditions": "at 1 µM", "values": [
      {"molecule": "Fc1ccc(Nc2nccc(-c3c(-c4ccc(C(F)(F)F)cc4)nn4ncccc34)n2)cc1F", "inhibition": "3.78%"},
      {"molecule": "NS(=O)(=O)c1ccc(N/N=C2\\C(=O)Nc3cccc(CCc4ccncc4)c32)cc1", "inhibition": "34.7%"},
      {"molecule": "CCS(=O)(=O)c1ccc(OC)c(Nc2ncc(-c3cccc(F)c3)o2)c1", "inhibition": "15.4%"},
      {"molecule": "COc1ccc(-c2nn3ncccc3c2-c2ccnc(Nc3ccc(F)c(F)c3)n2)cc1", "inhibition": "4.64%"},
      {"molecule": "COc1cc(N2CCN(C(C)C)CC2)ccc1Nc1nc(Nc2cccc3ncccc23)c2cc[nH]c2n1", "inhibition": "3.21%"},
      {"molecule": "N#Cc1ccc2c(-c3ccnc(NC4CC4)n3)c(-c3ccc(F)cc3)nn2c1", "inhibition": "-2.83%"},
      {"molecule": "CNC(=O)c1cncc(/C=C/c2ccccc2C)c1", "inhibition": "4.29%"},
      {"molecule": "CS(=O)(=O)Nc1ccc(-c2ccc3c(NC(=O)C4CC4)n[nH]c3c2)cc1", "inhibition": "3.47%"},
      {"molecule": "CS(=O)(=O)Nc1ccc(-c2cc(-c3ccccc3)cc(C(N)=O)c2N)cc1", "inhibition": "7.77%"},
      {"molecule": "Cc1ccc(-c2cc3c(NC(=O)C4CC4)ncnc3o2)cc1", "inhibition": "4.56%"},
      {"molecule": "c1ccc(-c2n[nH]cc2-c2ccnc(-c3ccc(OCCn4ccnc4)cc3)c2)nc1", "inhibition": "27.2%"},
      {"molecule": "CCN1CCC(C(=O)Nc2n[nH]c3nnc(-c4cccc(F)c4F)cc23)CC1", "inhibition": "-1.79%"},
      {"molecule": "COC(=O)Nc1nc2ccc(Oc3ccc(NC(=O)Nc4cc(C(F)(F)F)ccc4F)cc3)cc2s1", "inhibition": "3.51%"},
      {"molecule": "Cc1cc(O)cc(C)c1/C=C/c1cncc(C(N)=O)c1", "inhibition": "3.76%"},
      {"molecule": "Fc1cccc(COc2ccc(Nc3ncncc3C#Cc3ccccc3)cc2Cl)c1", "inhibition": "4.69%"},
      {"molecule": "COc1cc(N2CCN(C(C)C)CC2)ccc1Nc1nc(Nc2cccc(F)c2C(=O)O)c2cc[nH]c2n1", "inhibition": "7.68%"},
      {"molecule": "COc1ccccc1-c1cc(/C=C2\\C(=O)Nc3ncc(Br)cc32)cc(Br)c1O", "inhibition": "8.21%"},
      {"molecule": "Nc1nccc(-c2c(-c3ccc(F)cc3)ncn2C2CCNCC2)n1", "inhibition": "4.7% and 0.94%"},
      {"molecule": "CN1CCC(C(=O)Nc2n[nH]c3nc(-c4ccc(O)cc4)c(Br)cc23)CC1", "inhibition": "11.7% and 8.84%"},
      {"molecule": "NS(=O)(=O)c1cccc(N/C=C2\\C(=O)Nc3ccccc32)c1", "inhibition": "19%"},
      {"molecule": "CS(=O)(=O)CCNCc1ccc(-c2ccc3ncnc(Nc4ccc(OCc5cccc(C(F)(F)F)c5)cc4)c3c2)o1", "inhibition": "11.4%"},
      {"molecule": "Cc1cc(O)cc(C)c1/C=C/c1cncc(C(=O)OC(C)(C)C)c1", "inhibition": "5.89%"},
      {"molecule": "CC1=C(C(=O)Nc2ccc3[nH]nc(C)c3c2)C(c2ccc(C(F)(F)F)cc2)CC(=O)N1", "note": "(configuration not stated)", "inhibition": "18%"},
      {"molecule": "Cn1c(-c2nonc2N)nc2cnccc21", "inhibition": "22.1%"},
      {"molecule": "O=C(O[C@H]1CN[C@H](C#Cc2cc3ncnc(Nc4ccc(OCc5cccc(F)c5)c(Cl)c4)c3s2)C1)N1CCOCC1", "inhibition": "4.67%"},
      {"molecule": "CCS(=O)(=O)c1ccc(OC)c(Nc2ncc(-c3cccc(C(C)=O)c3)o2)c1", "inhibition": "7.46%"},
      {"molecule": "Cc1c2ccc(N(C)c3ccnc(Nc4cccc(S(N)(=O)=O)c4)n3)cc2nn1C", "inhibition": "3.67%"},
      {"molecule": "COc1cc(Nc2ncc(-c3ccccc3)o2)cc(OC)c1", "inhibition": "5.97%"},
      {"molecule": "CNC(=O)c1ncccc1Nc1nc(Nc2cc3c(cc2OC)CCCN3C(=O)CN(C)C)nc2[nH]ccc12", "inhibition": "18.2%"},
      {"molecule": "CN(c1ccc(NC(=O)NCCN2CCOCC2)cc1)c1ccnc(Nc2ccc(CS(C)(=O)=O)cc2)n1", "inhibition": "7.07%"},
      {"molecule": "c1cnn2ncc(-c3ccnc(NCCCN4CCOCC4)n3)c2c1", "inhibition": "11.9%"}
    ]},
    {"target": "MAP kinase-interacting serine/threonine-protein kinase 1 (Homo sapiens) (UniProt Q9BUB5)", "sequence (Q9BUB5 whole entry, looked up)": "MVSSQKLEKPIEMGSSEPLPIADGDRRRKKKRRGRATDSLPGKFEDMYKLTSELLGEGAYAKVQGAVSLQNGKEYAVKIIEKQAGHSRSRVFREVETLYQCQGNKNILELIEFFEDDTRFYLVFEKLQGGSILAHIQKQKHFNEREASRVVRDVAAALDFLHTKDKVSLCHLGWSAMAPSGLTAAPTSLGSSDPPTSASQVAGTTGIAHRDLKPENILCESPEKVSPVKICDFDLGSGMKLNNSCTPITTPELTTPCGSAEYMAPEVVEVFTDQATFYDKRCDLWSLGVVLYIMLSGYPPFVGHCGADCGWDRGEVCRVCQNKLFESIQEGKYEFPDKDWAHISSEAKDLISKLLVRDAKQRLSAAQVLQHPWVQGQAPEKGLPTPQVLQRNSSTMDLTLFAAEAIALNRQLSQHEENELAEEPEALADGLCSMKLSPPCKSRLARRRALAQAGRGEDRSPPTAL", "conditions": "at 0.1 µM", "values": [
      {"molecule": "Fc1ccc(Nc2nccc(-c3c(-c4ccc(C(F)(F)F)cc4)nn4ncccc34)n2)cc1F", "inhibition": "2.72%"},
      {"molecule": "NS(=O)(=O)c1ccc(N/N=C2\\C(=O)Nc3cccc(CCc4ccncc4)c32)cc1", "inhibition": "1.05%"},
      {"molecule": "CCS(=O)(=O)c1ccc(OC)c(Nc2ncc(-c3cccc(F)c3)o2)c1", "inhibition": "3.79%"},
      {"molecule": "COc1ccc(-c2nn3ncccc3c2-c2ccnc(Nc3ccc(F)c(F)c3)n2)cc1", "inhibition": "2.98%"},
      {"molecule": "COc1cc(N2CCN(C(C)C)CC2)ccc1Nc1nc(Nc2cccc3ncccc23)c2cc[nH]c2n1", "inhibition": "0.05%"},
      {"molecule": "N#Cc1ccc2c(-c3ccnc(NC4CC4)n3)c(-c3ccc(F)cc3)nn2c1", "inhibition": "1.98%"},
      {"molecule": "CNC(=O)c1cncc(/C=C/c2ccccc2C)c1", "inhibition": "4.95%"},
      {"molecule": "CS(=O)(=O)Nc1ccc(-c2ccc3c(NC(=O)C4CC4)n[nH]c3c2)cc1", "inhibition": "2.36%"},
      {"molecule": "CS(=O)(=O)Nc1ccc(-c2cc(-c3ccccc3)cc(C(N)=O)c2N)cc1", "inhibition": "1.45%"},
      {"molecule": "Cc1ccc(-c2cc3c(NC(=O)C4CC4)ncnc3o2)cc1", "inhibition": "1.56%"},
      {"molecule": "c1ccc(-c2n[nH]cc2-c2ccnc(-c3ccc(OCCn4ccnc4)cc3)c2)nc1", "inhibition": "0.75%"},
      {"molecule": "CCN1CCC(C(=O)Nc2n[nH]c3nnc(-c4cccc(F)c4F)cc23)CC1", "inhibition": "1.56%"},
      {"molecule": "COC(=O)Nc1nc2ccc(Oc3ccc(NC(=O)Nc4cc(C(F)(F)F)ccc4F)cc3)cc2s1", "inhibition": "4.79%"},
      {"molecule": "Cc1cc(O)cc(C)c1/C=C/c1cncc(C(N)=O)c1", "inhibition": "9.34%"},
      {"molecule": "Fc1cccc(COc2ccc(Nc3ncncc3C#Cc3ccccc3)cc2Cl)c1", "inhibition": "3.32%"},
      {"molecule": "COc1cc(N2CCN(C(C)C)CC2)ccc1Nc1nc(Nc2cccc(F)c2C(=O)O)c2cc[nH]c2n1", "inhibition": "3.1%"},
      {"molecule": "COc1ccccc1-c1cc(/C=C2\\C(=O)Nc3ncc(Br)cc32)cc(Br)c1O", "inhibition": "4.21%"},
      {"molecule": "Nc1nccc(-c2c(-c3ccc(F)cc3)ncn2C2CCNCC2)n1", "inhibition": "-0.09% and 1.2%"},
      {"molecule": "CN1CCC(C(=O)Nc2n[nH]c3nc(-c4ccc(O)cc4)c(Br)cc23)CC1", "inhibition": "55.1% and 58%"},
      {"molecule": "NS(=O)(=O)c1cccc(N/C=C2\\C(=O)Nc3ccccc32)c1", "inhibition": "2.36%"},
      {"molecule": "CS(=O)(=O)CCNCc1ccc(-c2ccc3ncnc(Nc4ccc(OCc5cccc(C(F)(F)F)c5)cc4)c3c2)o1", "inhibition": "2.34%"},
      {"molecule": "Cc1cc(O)cc(C)c1/C=C/c1cncc(C(=O)OC(C)(C)C)c1", "inhibition": "4.59%"},
      {"molecule": "CC1=C(C(=O)Nc2ccc3[nH]nc(C)c3c2)C(c2ccc(C(F)(F)F)cc2)CC(=O)N1", "note": "(configuration not stated)", "inhibition": "3.53%"},
      {"molecule": "Cn1c(-c2nonc2N)nc2cnccc21", "inhibition": "3.39%"},
      {"molecule": "O=C(O[C@H]1CN[C@H](C#Cc2cc3ncnc(Nc4ccc(OCc5cccc(F)c5)c(Cl)c4)c3s2)C1)N1CCOCC1", "inhibition": "4.6%"},
      {"molecule": "CCS(=O)(=O)c1ccc(OC)c(Nc2ncc(-c3cccc(C(C)=O)c3)o2)c1", "inhibition": "3.04%"},
      {"molecule": "Cc1c2ccc(N(C)c3ccnc(Nc4cccc(S(N)(=O)=O)c4)n3)cc2nn1C", "inhibition": "1.23%"},
      {"molecule": "COc1cc(Nc2ncc(-c3ccccc3)o2)cc(OC)c1", "inhibition": "3.84%"},
      {"molecule": "CNC(=O)c1ncccc1Nc1nc(Nc2cc3c(cc2OC)CCCN3C(=O)CN(C)C)nc2[nH]ccc12", "inhibition": "2.12%"},
      {"molecule": "CN(c1ccc(NC(=O)NCCN2CCOCC2)cc1)c1ccnc(Nc2ccc(CS(C)(=O)=O)cc2)n1", "inhibition": "2.87%"},
      {"molecule": "c1cnn2ncc(-c3ccnc(NCCCN4CCOCC4)n3)c2c1", "inhibition": "4.1%"}
    ]}
  ]
}
